This passage reports Percent Effect results from ChEMBL document CHEMBL3988442, “University of Dundee, Small-Polar-MMV Screening Library” (2021).

Values joined by “and” are separate entries in the source; they are usually repeats but may differ in a detail not shown here. Identical values can stand only once. For some of these results: Entries with a potency or affinity are not part of this list.

What all share (set-up): scale not given: direction of the effect not stated beside the values
Assay [1] concerns the target Protein translocase subunit SecA (Escherichia coli (strain K12)) (UniProt P10408). Put plainly: Assay to Identify E. coli SecA ATPase Inhibitors. It counts as functional. Conditions: 30 µM.
In assay [2] the target is T1, Ubiquitin-activating enzyme e1, putative (Leishmania donovani (strain BPK282A1)) (UniProt E9BSI1).
T1 sequence (whole entry): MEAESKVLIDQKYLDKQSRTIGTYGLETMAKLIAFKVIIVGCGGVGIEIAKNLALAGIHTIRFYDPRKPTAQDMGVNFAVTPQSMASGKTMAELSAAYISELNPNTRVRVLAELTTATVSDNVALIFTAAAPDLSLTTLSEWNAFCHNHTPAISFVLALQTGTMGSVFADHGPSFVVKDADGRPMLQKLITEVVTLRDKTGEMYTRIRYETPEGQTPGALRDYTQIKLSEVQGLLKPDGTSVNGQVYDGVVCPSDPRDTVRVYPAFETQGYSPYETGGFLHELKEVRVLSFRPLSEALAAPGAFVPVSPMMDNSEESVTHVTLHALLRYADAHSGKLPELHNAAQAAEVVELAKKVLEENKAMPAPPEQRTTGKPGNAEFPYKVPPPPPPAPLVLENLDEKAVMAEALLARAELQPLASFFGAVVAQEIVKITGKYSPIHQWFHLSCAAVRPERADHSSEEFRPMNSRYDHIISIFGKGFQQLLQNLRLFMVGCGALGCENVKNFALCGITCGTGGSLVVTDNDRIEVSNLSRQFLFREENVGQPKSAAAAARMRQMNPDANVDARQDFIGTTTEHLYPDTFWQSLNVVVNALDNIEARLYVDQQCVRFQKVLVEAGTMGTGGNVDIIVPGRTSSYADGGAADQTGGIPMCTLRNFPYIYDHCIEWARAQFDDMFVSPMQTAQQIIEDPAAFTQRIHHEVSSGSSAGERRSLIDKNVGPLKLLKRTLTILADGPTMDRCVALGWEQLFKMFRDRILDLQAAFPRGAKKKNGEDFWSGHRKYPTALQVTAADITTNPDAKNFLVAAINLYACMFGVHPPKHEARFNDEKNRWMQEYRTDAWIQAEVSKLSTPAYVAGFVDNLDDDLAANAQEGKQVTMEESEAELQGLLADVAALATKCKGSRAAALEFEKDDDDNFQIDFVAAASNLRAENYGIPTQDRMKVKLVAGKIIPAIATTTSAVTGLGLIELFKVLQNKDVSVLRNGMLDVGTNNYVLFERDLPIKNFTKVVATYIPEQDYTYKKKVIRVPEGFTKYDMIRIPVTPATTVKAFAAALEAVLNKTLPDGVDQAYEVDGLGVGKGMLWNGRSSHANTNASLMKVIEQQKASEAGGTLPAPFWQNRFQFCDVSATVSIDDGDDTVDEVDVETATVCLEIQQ
The experiment in a line: Leishmania donovani Ubiquitin Activating Enzyme (LdE1). Conditions: 30 µM. The class given is functional.

For assay [3], the target named is Sialic acid-binding Ig-like lectin 9 (Homo sapiens) (UniProt Q9Y336). The experiment in a line: Hs-Siglec9 ALPHAscreen SOP 20170721. Conditions: 10 µM.
For another assay, the system named is Trypanosoma cruzi. The experiment in a line: Trypanosoma cruzi phosphomannomutase and mannose-1-phosphate guanylyltransferase assay. The class given is functional. Conditions: 10 µM.
Assay [4] has as its target T2, Arginase-2, mitochondrial (Homo sapiens) (UniProt P78540).
T2 sequence (whole entry): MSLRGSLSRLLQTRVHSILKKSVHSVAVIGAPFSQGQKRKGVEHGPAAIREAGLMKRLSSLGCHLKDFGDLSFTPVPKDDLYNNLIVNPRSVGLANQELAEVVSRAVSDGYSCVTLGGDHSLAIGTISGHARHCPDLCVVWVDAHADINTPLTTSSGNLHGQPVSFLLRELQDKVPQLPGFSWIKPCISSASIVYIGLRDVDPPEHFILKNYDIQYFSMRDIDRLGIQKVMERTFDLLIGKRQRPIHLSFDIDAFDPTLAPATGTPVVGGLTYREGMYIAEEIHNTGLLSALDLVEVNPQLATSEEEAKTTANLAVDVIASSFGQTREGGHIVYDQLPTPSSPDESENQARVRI
The experiment in a line: in vitro enzyme assay to detect the production of urea directly proportional to the activity of Arginase II. Further: in the data most compounds retested in dose-response had high values. The class given is functional.

The target in assay [5] is T3, Proteasome subunit beta (Trypanosoma cruzi) (UniProt O96673).
T3 sequence (whole entry): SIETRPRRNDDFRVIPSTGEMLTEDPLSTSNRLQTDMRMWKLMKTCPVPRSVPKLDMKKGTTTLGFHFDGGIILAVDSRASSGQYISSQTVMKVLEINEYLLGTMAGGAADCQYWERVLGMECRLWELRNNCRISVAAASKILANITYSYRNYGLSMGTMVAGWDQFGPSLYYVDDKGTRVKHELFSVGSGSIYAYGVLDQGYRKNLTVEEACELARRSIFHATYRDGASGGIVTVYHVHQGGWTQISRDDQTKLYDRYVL
The experiment in a line: Trypanosoma cruzi proteasome chymotrypsin-like activity (TcProtChymo) assay. Further: in the data most compounds retested in dose-response had high values. It counts as functional. Conditions: 9.37 µM.

Another assay is filed under the species Homo sapiens. The experiment in a line: To identify inhibition of the IFN signalling (Jak-Stat) pathway via expression of an eGFP reporter gene under the control of an IFN-stimulated response element (ISRE) containing MxA promoter. The class given is functional. Conditions: 30 µM. (A reporter such as luciferase makes a cellular process visible.)
The target of assay [6] is T4, Tyrosyl-tRNA synthetase, putative (Trypanosoma cruzi (strain CL Brener)) (UniProt Q4DSP6).
T4 sequence (whole entry): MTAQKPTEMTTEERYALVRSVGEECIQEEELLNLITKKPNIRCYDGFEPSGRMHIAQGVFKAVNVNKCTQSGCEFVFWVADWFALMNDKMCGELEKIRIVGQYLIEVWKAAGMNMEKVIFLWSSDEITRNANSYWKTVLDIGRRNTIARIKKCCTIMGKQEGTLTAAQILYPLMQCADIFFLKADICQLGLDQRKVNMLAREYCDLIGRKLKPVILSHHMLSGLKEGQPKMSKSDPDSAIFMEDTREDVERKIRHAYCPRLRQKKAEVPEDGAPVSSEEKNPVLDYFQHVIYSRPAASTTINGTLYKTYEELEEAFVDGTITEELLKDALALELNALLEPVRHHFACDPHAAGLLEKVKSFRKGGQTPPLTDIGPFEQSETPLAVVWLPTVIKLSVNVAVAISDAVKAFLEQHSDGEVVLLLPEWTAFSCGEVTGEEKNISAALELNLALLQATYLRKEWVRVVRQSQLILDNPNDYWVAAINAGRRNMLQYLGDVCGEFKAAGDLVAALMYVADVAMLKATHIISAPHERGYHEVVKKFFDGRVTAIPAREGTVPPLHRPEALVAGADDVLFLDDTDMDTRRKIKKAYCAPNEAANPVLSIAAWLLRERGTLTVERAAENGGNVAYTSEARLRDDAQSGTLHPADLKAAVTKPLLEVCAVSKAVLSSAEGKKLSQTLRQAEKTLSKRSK
The experiment in a line: Trypanosoma cruzi tyrosyl tRNA synthetase (TcYRS) _High Tyrosine SOP. Further: in the data most compounds retested in dose-response had high values. Conditions: 30 µM. It counts as functional.

Assay [7] addresses T4, Tyrosyl-tRNA synthetase, putative (Trypanosoma cruzi (strain CL Brener)). The experiment in a line: Trypanosoma cruzi tyrosyl tRNA synthetase (TcYRS) SOP. Conditions: 30 µM. It counts as functional.
Assay [8] addresses Chromo domain-containing protein 1 (Saccharomyces cerevisiae (strain ATCC 204508 / S288c) (Baker's yeast)) (UniProt P32657). The experiment in a line: ScCHD-1 Enzyme Inhibition Assay. Further: in the data most compounds retested in dose-response had high values. The class given is functional. Conditions: 30 µM.
The next assay concerns N/A. Put plainly: Trypanosoma cruzi proteasome luciferase counter-screen. Conditions: 9.37 µM. The class given is functional. On the technique in general: A counterscreen serves to expose hits that act by an unwanted route or on another target.
For assay [9], the target named is AMP-activated protein kinase, AMPK (Homo sapiens) (UniProt P54646+O43741+P54619+Q9UGJ0+Q9Y478+Q13131+Q9UGI9). The experiment in a line: AMP-dependent Kinase enzyme assay. An in vitro enzyme assay that detects ADP turnover that is directly proportional to AMPK activity. This uses naive AMPK that is activated during the assay with MK-8722. It counts as functional. Conditions: 30 µM.

Sequence of Chromo domain-containing protein 1 (Saccharomyces cerevisiae (strain ATCC 204508 / S288c) (Baker's yeast)) (P32657 whole entry, the tested form may be a part): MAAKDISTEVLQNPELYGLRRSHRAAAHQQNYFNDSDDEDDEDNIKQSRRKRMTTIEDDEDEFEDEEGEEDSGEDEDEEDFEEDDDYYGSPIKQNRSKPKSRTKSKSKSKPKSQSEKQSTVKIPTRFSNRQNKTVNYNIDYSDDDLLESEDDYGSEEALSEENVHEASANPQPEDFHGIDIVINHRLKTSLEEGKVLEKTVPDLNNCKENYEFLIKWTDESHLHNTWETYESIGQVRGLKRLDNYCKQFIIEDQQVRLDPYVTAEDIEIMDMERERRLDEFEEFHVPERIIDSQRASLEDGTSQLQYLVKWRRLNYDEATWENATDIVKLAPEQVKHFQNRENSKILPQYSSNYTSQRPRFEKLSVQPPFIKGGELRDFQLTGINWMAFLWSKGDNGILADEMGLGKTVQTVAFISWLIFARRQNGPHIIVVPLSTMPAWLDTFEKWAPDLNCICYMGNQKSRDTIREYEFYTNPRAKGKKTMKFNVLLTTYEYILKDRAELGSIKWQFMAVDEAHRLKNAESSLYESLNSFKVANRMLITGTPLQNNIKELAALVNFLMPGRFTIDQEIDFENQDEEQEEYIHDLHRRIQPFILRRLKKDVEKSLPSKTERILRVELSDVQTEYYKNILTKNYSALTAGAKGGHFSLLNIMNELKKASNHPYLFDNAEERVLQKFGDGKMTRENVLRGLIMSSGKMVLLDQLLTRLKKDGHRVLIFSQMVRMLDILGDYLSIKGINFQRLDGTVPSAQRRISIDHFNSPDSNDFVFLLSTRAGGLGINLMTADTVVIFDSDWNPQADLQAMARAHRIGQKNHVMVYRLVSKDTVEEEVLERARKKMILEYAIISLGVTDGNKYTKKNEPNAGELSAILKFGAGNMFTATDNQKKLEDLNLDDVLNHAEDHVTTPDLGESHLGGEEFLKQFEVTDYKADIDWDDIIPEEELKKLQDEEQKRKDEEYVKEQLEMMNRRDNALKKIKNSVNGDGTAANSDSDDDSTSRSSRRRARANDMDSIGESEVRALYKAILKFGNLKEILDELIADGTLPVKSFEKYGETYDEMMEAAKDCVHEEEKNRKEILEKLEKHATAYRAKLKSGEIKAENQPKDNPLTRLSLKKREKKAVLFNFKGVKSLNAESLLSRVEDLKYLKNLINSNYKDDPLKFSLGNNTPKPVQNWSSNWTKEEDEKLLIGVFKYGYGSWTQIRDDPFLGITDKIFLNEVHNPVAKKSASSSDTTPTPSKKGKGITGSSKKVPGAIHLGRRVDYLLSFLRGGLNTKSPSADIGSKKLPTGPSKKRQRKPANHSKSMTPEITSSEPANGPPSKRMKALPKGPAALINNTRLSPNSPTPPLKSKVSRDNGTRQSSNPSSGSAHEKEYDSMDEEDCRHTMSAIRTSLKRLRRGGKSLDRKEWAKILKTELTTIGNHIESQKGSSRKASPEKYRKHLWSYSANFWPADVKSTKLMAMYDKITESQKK
Sequence of Protein translocase subunit SecA (Escherichia coli (strain K12)) (P10408 whole entry): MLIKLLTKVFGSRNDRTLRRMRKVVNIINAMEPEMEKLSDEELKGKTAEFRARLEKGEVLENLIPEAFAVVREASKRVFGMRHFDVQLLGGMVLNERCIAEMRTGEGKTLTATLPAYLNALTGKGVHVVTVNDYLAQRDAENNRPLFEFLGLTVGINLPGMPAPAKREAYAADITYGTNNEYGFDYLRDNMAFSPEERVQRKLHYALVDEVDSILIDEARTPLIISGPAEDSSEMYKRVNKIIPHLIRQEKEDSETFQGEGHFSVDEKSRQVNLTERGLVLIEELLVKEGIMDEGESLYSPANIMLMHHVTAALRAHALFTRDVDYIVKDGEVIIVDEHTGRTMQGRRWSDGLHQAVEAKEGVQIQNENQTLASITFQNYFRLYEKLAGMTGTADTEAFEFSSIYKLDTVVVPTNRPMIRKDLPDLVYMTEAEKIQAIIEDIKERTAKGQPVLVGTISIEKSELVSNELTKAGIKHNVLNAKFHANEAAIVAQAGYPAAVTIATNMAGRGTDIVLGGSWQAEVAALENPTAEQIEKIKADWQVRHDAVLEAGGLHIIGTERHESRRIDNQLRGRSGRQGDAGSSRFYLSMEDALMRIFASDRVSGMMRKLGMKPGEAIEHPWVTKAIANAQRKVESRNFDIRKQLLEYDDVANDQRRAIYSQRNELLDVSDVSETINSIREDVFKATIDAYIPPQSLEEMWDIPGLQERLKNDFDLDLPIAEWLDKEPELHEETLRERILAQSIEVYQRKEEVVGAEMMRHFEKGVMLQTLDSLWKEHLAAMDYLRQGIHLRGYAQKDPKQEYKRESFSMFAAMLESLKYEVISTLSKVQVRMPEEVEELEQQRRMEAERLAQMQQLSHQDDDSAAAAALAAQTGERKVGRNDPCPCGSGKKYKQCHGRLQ
Sequence of Sialic acid-binding Ig-like lectin 9 (Homo sapiens) (Q9Y336 whole entry): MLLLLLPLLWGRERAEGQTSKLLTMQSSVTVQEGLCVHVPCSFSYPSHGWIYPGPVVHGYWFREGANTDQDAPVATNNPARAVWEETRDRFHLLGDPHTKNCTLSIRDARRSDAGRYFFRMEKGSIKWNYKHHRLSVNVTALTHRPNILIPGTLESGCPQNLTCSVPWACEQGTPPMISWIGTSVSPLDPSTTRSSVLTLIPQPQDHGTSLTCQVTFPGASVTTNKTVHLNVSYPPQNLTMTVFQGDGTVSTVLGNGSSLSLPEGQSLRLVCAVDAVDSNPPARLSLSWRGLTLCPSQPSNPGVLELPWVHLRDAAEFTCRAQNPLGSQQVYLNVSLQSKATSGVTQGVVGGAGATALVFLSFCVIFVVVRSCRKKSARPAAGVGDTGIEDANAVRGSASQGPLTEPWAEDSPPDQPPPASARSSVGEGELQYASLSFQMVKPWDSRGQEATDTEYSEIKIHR

Regarding `CC(=O)N1[C@H](CN(C)C)C[C@@H]2CN(C(=O)c3cccc(F)c3)CC[C@@H]21`, the Percent Effect is -6.12% in assay [1]; 9.09% in assay [2]; -5.21% in [3]; -3.19% in the assay with Trypanosoma cruzi; -12.8% in [4] (33.3 µM); 14.2% in assay [5]. Besides, the Percent Effect in the assay filed under Homo sapiens was 14.5%; in assay [6] it was 3.87%; in assay [7] it was 0%; in assay [8], -5.63%.
As for `Cc1nc(C)n(CC2CCCN2Cc2nc(N)c3ccccc3n2)n1` (stereo not drawn), the Percent Effect was -1.49% in [1]; 21.3% in [2]; -3.38% in assay [3]; 3.81% in the assay on Trypanosoma cruzi; -3.1% in assay [4] (33.3 µM); 16.4% and 18.4% and 30.6% in assay [5]. The Percent Effect is 8.36% and 7.38% in the assay with N/A; 8.71% in the assay filed under Homo sapiens; 6.84% in [6]; 15.4% in assay [7]; -17.8% in assay [8].
With `CS(=O)(=O)N1CCN(C(=O)Cn2ccc3c(Cl)cccc32)CC1`, the Percent Effect in assay [1] was -4.17%; in assay [2], -2.7%; in assay [3], -2.63%; in the assay on Trypanosoma cruzi, -7.08%; in assay [4] (30 µM) it was 5.95%; in assay [4] (33.3 µM), -3.15%. Further, the Percent Effect in assay [5] is 18.1%; in the assay listed under Homo sapiens, 4.83%; in assay [6] it was 2.66%; in [7], 2.44%; in [8], -0.985%.
Consider `c1ccc(-c2ccc(C3CNCCO3)nc2)cc1` (stereo not drawn), for which the Percent Effect was -1.91% in assay [1]; 14.7% in assay [2]; -4.38% in assay [3]; -2.37% with Trypanosoma cruzi; -3.1% in [4] (33.3 µM); 41% and 49.8% and 42.6% in assay [5]. Besides, the Percent Effect with N/A is 18% and 21%; in the assay filed under Homo sapiens it was -23.6%; in [6] it was 3.17%; in [7] it was 7.5%; in assay [8] it was -25.7%.
For the molecule `CC(Nc1cccc(CN2CCOC2=O)c1)C(=O)N1CCNC1=O` (stereo not drawn), the Percent Effect in [1] was -10.4%; in assay [2] it was 7.69%; in [3], 2.33%; in the assay with Trypanosoma cruzi, -5.16%; in assay [4] (33.3 µM) it was -2.46%; in assay [5] it was 2.3%. In addition, the Percent Effect in the assay filed under Homo sapiens was 28.2%; in [6] it was 2.39%; in assay [7] it was 8.43%; in assay [8], -2.72%.
Take `Cc1cccc(CN2C[C@@H]3COC[C@]3(COc3ccc(C#N)cn3)C2)n1`: the Percent Effect was -2.98% in assay [1]; -8.22% in assay [2]; -1.47% in assay [9]; 2.28% in assay [3]; 10.1% in the assay with Trypanosoma cruzi; -1.2% in assay [4] (33.3 µM). For the same molecule, the Percent Effect in assay [5] was 3.34%; in the assay filed under Homo sapiens, 4.74%; in [6], 0%; in assay [7] it was 8.64%; in [8], -0.121%.
As for `Cc1cc(C(=O)NCc2ccc(N3CCCC(C(N)=O)C3)cc2)no1` (stereo not drawn), the Percent Effect in assay [1] was -3.67%; in assay [2] it was 10.7%; in [3], 2.55%; in the assay on Trypanosoma cruzi, 3.01%; in assay [4] (33.3 µM) it was 4.88%; in assay [5], 11.1%. For the same molecule, the Percent Effect in the assay filed under Homo sapiens is 3.86%; in assay [6] it was 2.63%; in assay [7] it was 5.13%; in assay [8], -7.24%.
With `Cc1ccc(C)c(C(C(=O)O)N2CCCN(Cc3ccccn3)CC2)c1` (stereo not drawn), the Percent Effect is -6.39% in assay [1]; 5.41% in [2]; 1.19% in [3]; -2.23% in the assay on Trypanosoma cruzi; 0.54% in assay [4] (30 µM); 4.54% in assay [4] (33.3 µM). The Percent Effect was 16.3% in [5]; 23.2% in the assay filed under Homo sapiens; 6.92% in [6]; 14.6% in assay [7]; -4.84% in assay [8].
Take `Cc1nc(C)c(C(=O)OCCNc2ncccc2C#N)s1`: the Percent Effect is -3.81% in assay [1]; 10.4% in assay [2]; 12.8% in assay [3]; -7.09% with Trypanosoma cruzi; 1.02% in [4] (33.3 µM); 71.6% and 65.6% and 62.3% in [5]. In addition, the Percent Effect with N/A is 28.5% and 30.6%; in the assay listed under Homo sapiens, 32.9%; in [6], 2.94%; in [7] it was 9.41%; in assay [8] it was 0.0387%.
On to `CN(C)c1cc(CNC(=O)Nc2ccc(F)cc2)ccn1`, for which the Percent Effect in [1] was 2.4%; in assay [2], 17.9%; in assay [3], -9.83%; with Trypanosoma cruzi it was 3.29%; in assay [4] (33.3 µM), 0.41%; in [5], 47.8% and 47.4% and 50.2%. The Percent Effect in the assay on N/A is 25.9% and 25.6%; in the assay filed under Homo sapiens, 6.94%; in [6] it was 7.18%; in [7], 25.3%; in assay [8] it was -3.18%.
Turning to `Nc1nc(CCC(=O)N2CCOC(CC3CCCCC3)C2)cs1` (stereo not drawn), the Percent Effect in assay [1] was -7.43%; in assay [2], 0%; in assay [3] it was 6.25%; with Trypanosoma cruzi it was 11.3%; in assay [4] (30 µM) it was 3.78%; in assay [4] (33.3 µM), -2.45%. Further, the Percent Effect in [5] stood at 3.25%; in the assay filed under Homo sapiens, 10.9%; in assay [6], 9.04%; in [7] it was 19.5%; in assay [8] it was 5.38%.
